# Results filed as inconclusive are left out. Active and inactive are the calls of the source. Calls follow the shape of the dose curve; as a rule, active = well fitted curve in the direction sought with a large enough effect; inconclusive = small, poorly fitted or top-dose-only effect, or another doubt; inactive = no such curve, though single readings can be large; an effect the other way counts as inactive or inconclusive.
# Assay: qHTS of pediatric cancer cell lines to identify multiple opportunities for drug repurposing: Primary screen for SK-N-MC cells (AID 1347093);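 as to activity change, negative = cytotoxic: plate controls were DMSO neutral control for no effect and bortezomib for full effect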
# Details: SK-N-MC viability, CellTiter-Glo luminescence, 48 h; series mostly up to 46 µM; activity change, negative = cytotoxic: at the top concentration
# Outline: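 Metabolically active cells were quantified by ATP-dependent luminescence (CellTiter-Glo, 15 min at room temperature) following 48 h treatment. Cells had been plated at 500-1,000 per well and settled for 5 h beforehand.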
# Potency is read from the fitted curve at half-maximal effect.
SMILES,Potency,"activity change, negative = cytotoxic"
COc1cc(C)c(C=CC(C)=CC=CC(C)=CC(=O)O)c(C)c1C,18700 nM (active),–
NC(=O)c1ncn([C@@H]2O[C@H](CO)[C@@H](O)[C@@H]2O)c1O,–,17% (inactive)
COc1cccc2c1C(=O)c1c(O)c3c(c(O)c1C2=O)C[C@@](O)(C(C)=O)C[C@H]3O[C@H]1C[C@H](N)[C@H](O)[C@H](C)O1,46.9 nM (active),–
O=C(Nc1cccc(Nc2ncc(Br)c(NCCc3cnc[nH]3)n2)c1)N1CCCC1,332 nM (active),–
CC(C)OC(=O)[C@H](C)N[P@](=O)(OC[C@H]1O[C@@H](n2ccc(=O)[nH]c2=O)[C@](C)(F)[C@H]1O)Oc1ccccc1,–,-25.5% (inactive)
CC(=O)NC(CS)C(=O)O (stereo not given),–,-31% (inactive)
O=C1NC(=O)C(=Cc2ccc3nccc(-c4ccncc4)c3c2)S1,16.6 nM (active),–

# Assay: qHTS of pediatric cancer cell lines to identify multiple opportunities for drug repurposing: Primary screen for BT-37 cells (AID 1347094);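 as to activity change, negative = cytotoxic: plate controls were DMSO for no effect and bortezomib for full effect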
# Details: BT-37 viability, CellTiter-Glo luminescence, 48 h; series mostly up to 57.3 µM; activity change, negative = cytotoxic: at the top concentration
# Outline: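 Readout: CellTiter-Glo luminescence, 48 h treatment. Controls DMSO (neutral) and bortezomib 2.3 µM final (positive). Potency and efficacy taken from primary-screen concentration-response curves.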
SMILES,Potency,"activity change, negative = cytotoxic"
C=Cc1c(C)c2cc3nc(cc4[nH]c(cc5nc(cc1[nH]2)C(C)=C5CCC(=O)O)c(CCC(=O)OC)c4C)[C@@]1(C)C3=CC=C(C(=O)OC)[C@H]1C(=O)OC,76.9 nM (active),–
CCc1ccc(C(=O)Nc2cc(CN3CCN(C)CC3)cc(C(F)(F)F)c2)cc1C#Cc1cnc2ccnn2c1,24300 nM (active),–
CC(=O)N[C@@H]1[C@H](O[C@@H]2c3ccc(c(Cl)c3)Oc3cc4cc(c3O[C@H]3O[C@H](CO)[C@@H](O)[C@H](O)[C@H]3NC(=O)CCCCCCCC(C)C)Oc3ccc(cc3Cl)C[C@H]3NC(=O)[C@H](N)c5ccc(O)c(c5)Oc5cc(O)cc(c5)[C@H](NC3=O)C(=O)N[C@H]4C(=O)N[C@H]3C(=O)N[C@@H]2C(=O)N[C@@H](C(=O)O)c2cc(O)cc(O[C@H]4O[C@H](CO)[C@@H](O)[C@H](O)[C@H]4O)c2-c2cc3ccc2O)O[C@H](CO)[C@@H](O)[C@@H]1O,–,0.146% (inactive)
Cc1[nH]c(C=C2C(=O)Nc3ccccc32)c(C)c1CCC(=O)O,863 nM (active),–
COc1cc2ncnc(Nc3cccc(Br)c3)c2cc1OC,24300 nM (active),–
N[C@H]1CN(c2c(F)cc3c(=O)c(C(=O)O)cn(C4C[C@@H]4F)c3c2Cl)CC12CC2 (stereo not given in full),–,13.8% (inactive)
Nc1nc(N)c2nc(-c3cccc(O)c3)c(-c3cccc(O)c3)nc2n1,21700 nM (active),–
COc1cc(OC)cc(-c2ccc3ncc4ccc(=O)n(-c5ccc(N6CCNCC6)c(C(F)(F)F)c5)c4c3c2)c1,15300 nM (active),–
CN(N=O)C(=O)N[C@H]1C(O)OC(CO)[C@@H](O)[C@H]1O (stereo not given in full),–,3.42% (inactive)
COc1cc(N2CCC(C(N)=O)CC2)ccc1Nc1nc(N)c(Cl)c(Nc2ccccc2S(=O)(=O)C(C)C)n1,–,-0.352% (inactive)
C[C@H](CCC(=O)O)[C@H]1CCC2C3C[C@H](O)[C@@H]4C[C@H](O)CC[C@]4(C)C3CC[C@@]21C (stereo not given in full),–,-2.08% (inactive)
CC(C)[C@H](CO)Nc1nc(Nc2cccc(Cl)c2)c2ncn(C(C)C)c2n1,21700 nM (active),–
CC(C)NC[C@@H](C(=O)N1CCN(c2ncnc3c2[C@H](C)C[C@H]3O)CC1)c1ccc(Cl)cc1,4320 nM (active),–
COC(=O)C=CC(=O)OC,–,0.532% (inactive)
O=C1NC(O)CCN1[C@@H]1O[C@H](CO)[C@H](O)[C@H]1O (stereo not given in full),–,11.7% (inactive)
CCN(CC)Cc1ccc2cc(COC(=O)Nc3ccc(C(=O)NO)cc3)ccc2c1,1930 nM (active),–
COc1ccc(S(=O)(=O)Nc2cccnc2Nc2ccc(O)cc2)cc1,344 nM (active),–

SMILES,Potency,"activity change, negative = cytotoxic"
CNC(=O)c1cccc(-c2ccc3c(N4CCOC[C@H]4C)nc(N4CCOC[C@H]4C)nc3n2)c1,122 nM (active),–
NC1=N[C@H]2[C@H](CS[C@H]2CCCCC(=O)O)N1,–,12.7% [at 20.1 µM] (inactive)
C=CCNc1c(O)cc2c(O)c1C[C@@H](C)C[C@H](OC)[C@@H](O)[C@@H](C)C=C(C)[C@H](OC(N)=O)[C@@H](OC)C=CC=C(C)C(=O)N2,217 nM (active),–
Cn1cnc(=N)c2[nH]cnc21,1370 nM (active),–
O=C(NC1CC1)c1cccc(-c2ccc3c(NC(=O)C4CC4)n[nH]c3c2)c1,3430 nM (active),–
CN[C@@H]1C[C@H]2O[C@@](C)([C@H]1OC)n1c3ccccc3c3c4c(c5c6ccccc6n2c5c31)C(=O)N[C@H]4O,6850 nM (active),–
CN(CC(=O)N(Cc1ccc(C2CCCCC2)cc1)c1ccc(C(=O)O)c(O)c1)S(=O)(=O)c1c(F)c(F)c(F)c(F)c1F,17200 nM (active),–
COc1cc2c(Nc3ccc(Cl)c(Cl)c3F)ncnc2cc1OCC1C[C@@H]2CN(C)C[C@H]2C1,24300 nM (active),–
FC(F)c1nc2ccccc2n1-c1nc(N2CCOCC2)nc(N2CCOCC2)n1,1090 nM (active),–
C=C1C(=CC=C2CCC[C@]3(C)[C@@H]([C@H](C)CCCC(C)(C)O)CC[C@@H]23)C[C@@H](O)C[C@@H]1O,6850 nM (active),–
NC(=O)c1ncn([C@@H]2O[C@H](CO)[C@@H](O)[C@@H]2O)c1O,–,1.37% (inactive)
COc1cccc2c1C(=O)c1c(O)c3c(c(O)c1C2=O)C[C@@](O)(C(C)=O)C[C@H]3O[C@H]1C[C@H](N)[C@H](O)[C@H](C)O1,27.3 nM (active),–
O=C(Nc1cccc(Nc2ncc(Br)c(NCCc3cnc[nH]3)n2)c1)N1CCCC1,21700 nM (active),–
CC(C)OC(=O)[C@H](C)N[P@](=O)(OC[C@H]1O[C@@H](n2ccc(=O)[nH]c2=O)[C@](C)(F)[C@H]1O)Oc1ccccc1,–,-1.52% (inactive)
CC(=O)NC(CS)C(=O)O (stereo not given),–,7.54% (inactive)
O=C1NC(=O)C(=Cc2ccc3nccc(-c4ccncc4)c3c2)S1,432 nM (active),–
